hgDAF-12 ag: agonists of H. glycines DAF-12 nuclear receptor | actives 1.8% (n = 370,000) | HEK293 GAL4-hgDAF12 UAS-luciferase reporter, agonist luminescence; normalized to butyrate control | activation, % at 6.8 µM;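 active = activation above a cutoff set at the mean of all screened compounds plus 3 SD, cut at about 10% in these data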
ssDAF12 agonist: S. stercoralis DAF-12 activation, primary screen; HEK293 ssDAF-12/GRIP1 lit1-tk-luc reporter, luminescence; % of 3 µM dafachronic acid response; activation, % at 6.8 µM; actives 1% (n = 370,000); AID 652126;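 active = activation above the mean over all tested compounds plus 3 SD, cut at about 0.9% in these data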
hcDAF12 agonist: H. contortus DAF-12 activation, primary screen; actives 1.4% (n = 370,000); AID 652067; HEK293 hcDAF-12 lit1-tk-luc reporter, luminescence; 0% DMSO, 100% Δ7-dafachronic acid; activation, % at 6.8 µM;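 active = activation above the mean of all tested compounds plus 3 SD, cut at about 5.5% in these data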
AHR activator: activates the human aryl hydrocarbon receptor; activation, % at 5 µM; AHR-responsive luciferase reporter cells, luminescence; P35869; actives 2.5% (n = 320,000); in the data active = activation above about 47%
DAX1 inh-1: NR0B1 (DAX1) inhibition; actives 0.99% (n = 340,000); AID 504766; P51843; HEK293 Gal4-DAX1 luciferase reporter, luminescence; inhibition, % at 6.75 µM;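 active = inhibition above the mean over all tested compounds plus 3 SD, cut at about 4.2% in these data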;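 also: inhibition shows as a rise in luminescence from relieved DAX1 repression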
Target sequence (P51843 207-470 limits assumed): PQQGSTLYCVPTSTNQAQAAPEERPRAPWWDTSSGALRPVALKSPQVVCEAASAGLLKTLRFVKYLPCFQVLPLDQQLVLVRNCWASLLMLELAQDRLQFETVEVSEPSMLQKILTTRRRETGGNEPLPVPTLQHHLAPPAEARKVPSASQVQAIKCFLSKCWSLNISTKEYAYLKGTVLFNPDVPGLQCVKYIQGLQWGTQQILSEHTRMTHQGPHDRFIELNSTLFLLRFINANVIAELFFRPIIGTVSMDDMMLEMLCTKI
DAX1 inh-2: inhibitors of DAX1 repression of SF-1 activated StAR promoter; HEK293T StAR-luciferase reporter, SF-1/DAX-1 repression relief; inhibition, % at 6.8 µM; actives 1.1% (n = 370,000); AID 652010;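 active = inhibition above the mean over all tested compounds plus 3 SD, cut at about 3.6% in these data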;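 also: higher inhibition means more luminescence from relief of DAX-1 repression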
Large screens that a line does not name were inactive. Sampled rows, rich in hits. Any-hit rate of the full collection: about 5.7%.

CCC(C)N1CCCC1C(=O)Nc1c(C)cc(C)cc1C (configuration not stated)	none
O=C(Nc1ccc(Cl)cc1)c1ccc2ncsc2c1	AHR activator 49
CCOc1ccccc1N1C(=O)CC(Sc2n[nH]c(-c3ccccc3)n2)C1=O (configuration not stated)	DAX1 inh-1 4.8
Cc1onc(-c2c(F)cccc2Cl)c1C(=O)N1CCCCC1	none
COc1cccc(C(=O)Nc2nc(-c3ccncc3)cs2)c1	none
CN(Cc1nc2ccccc2c(=O)[nH]1)c1ccccc1	DAX1 inh-1 5.3
Cc1cc(C)c(OCCCNCc2ccccc2)c(Br)c1	none
O=C(CN(CC1CCCO1)C(=O)c1nsc(Cl)c1Cl)NC1CCCC1 (configuration not stated)	none
CCCCN(C=O)c1c(CC)nc2ccc(C(=O)N(CC)CCN(C)C)cn12	none (no result: AHR activator, DAX1 inh-1)
CCCCn1c(N)c(-c2nc3ccccc3o2)c2c([N+](=O)[O-])nn(C)c(=O)c21	none
Cc1ccc2nc(-c3ccc(F)cc3)c(Cc3ccsc3)n2c1	hgDAF-12 ag 10.4 (no result: AHR activator, DAX1 inh-1)
CCOc1ccc(NC(=O)C(Cc2ccccc2)N2C(=O)c3cccc4cccc(c34)C2=O)cc1 (configuration not stated)	hcDAF12 agonist 6.0 (no result: DAX1 inh-1)
O=C(CCc1ccccc1)NNC(=S)Nc1ccc(F)cc1	none
Cc1ccc(-c2nc3cccnc3s2)cc1NS(=O)(=O)c1cccs1	hcDAF12 agonist 6.1, AHR activator 59
Nc1c(C(=O)c2ccc(Cl)cc2)sc2nc3c(cc12)CCC3	AHR activator 53
COc1ccccc1NS(=O)(=O)c1cccc(NC(=O)c2[nH]c(C)c(C(C)=O)c2C)c1	none
CCC(C)Sc1cc(C(F)(F)F)c(C(=O)Nc2ccc(Cl)cc2)cn1 (configuration not stated)	AHR activator 59
CC(C)=C(NC(=O)c1ccccc1)C(=O)N/N=C/c1ccc(O)cc1	none
COC(=O)c1ccc2nc(-c3ccc(C)cc3)c(Cc3ccc(C)cc3)n2c1	none (no result: AHR activator, DAX1 inh-1)
Cc1ccc(-c2nc3ccc(Cl)cn3c2Cc2ccsc2)cc1	hgDAF-12 ag 12.8, DAX1 inh-2 4.2 (no result: AHR activator, DAX1 inh-1)
Cn1cnc(NCc2ccccc2)c1[N+](=O)[O-]	ssDAF12 agonist 3.4 (no result: DAX1 inh-1)
O=S(=O)(c1cccs1)N1CCN(c2cccc(Cl)c2)CC1	none
Cc1nc2nc(SCC(=O)c3cccc([N+](=O)[O-])c3)[nH]c2cc1Br	AHR activator 57
Cc1csc(=NC(=O)c2ccccc2)n1Cc1ccco1	none
CCC(=O)Nc1nc(C)c(-c2csc(Nc3cccc(O)c3)n2)s1	none
CCOc1ccc(Nc2nc(C)cc(C)c2C#N)cc1	AHR activator 79.7
Nc1c(C(=O)Nc2ccc(Cl)cc2)sc2nc(N3CCOCC3)c3c(c12)CCCC3	none
O=C(O)c1ccc2cccnc2n1	ssDAF12 agonist 1.3
c1ccc(CCc2ccccc2-c2nc(-c3cccnc3)no2)cc1	none
COc1ccc(S(=O)(=O)Nc2cc3c4c(oc3c3ccccc23)CCCC4=O)cc1	AHR activator 48
CC(C)[C@H](NC(=O)OCc1ccccc1)C(=O)OCC(=O)N1CCN(c2ccc(F)cc2)CC1	none
O=C(Nc1ccc(S(=O)(=O)Nc2nccs2)cc1)c1ccncc1	none (no result: AHR activator, DAX1 inh-1)
COc1ccc(/C=N/NC(=S)Nc2cc(C(F)(F)F)ccc2Cl)cc1	AHR activator 54 (no result: DAX1 inh-1)
Cc1ccc(S(=O)(=O)N2CCC(C(=O)N/N=C/c3cccn3C)CC2)cc1	none
Oc1ccc(-c2nc3ccccn3c2NCc2ccc3c(c2)OCO3)cc1	AHR activator 71
COc1ccc(C2CC(c3ccccc3C)n3nc(N)nc3N2)cc1 (configuration not stated)	DAX1 inh-1 5.1
CSCCC(NS(=O)(=O)c1ccc2c(c1)oc(=O)n2C)C(=O)NCc1ccc(C)cc1 (configuration not stated)	none
CS(=O)(=O)c1ccc2nc(NC(=O)Nc3ccc(Cl)c(Cl)c3)sc2c1	ssDAF12 agonist 1.9
O=S(=O)(/N=C(/Nc1nc2ccccc2s1)c1ccccc1)c1ccc(F)cc1	hgDAF-12 ag 11, ssDAF12 agonist 0.9, DAX1 inh-1 6.4, DAX1 inh-2 4.4 (no result: AHR activator)
COC(=O)c1ccc2nc(-c3ccc(C)cc3)c(CC3CCCCC3)n2c1	ssDAF12 agonist 1.8, DAX1 inh-2 3.9 (no result: AHR activator, DAX1 inh-1)
FC(F)Oc1ccc(-c2csc(=Nc3cccnc3)n2CC2CCCO2)cc1 (configuration not stated)	AHR activator 48
CCOc1ncccc1C(=O)OCC(=O)c1ccc[nH]1	none
COC(=O)c1cn(Cc2cccnc2)c(=O)c2ccccc12	ssDAF12 agonist 0.9
COc1ccccc1N1C(=O)c2ccccc2NC1c1ccncc1 (configuration not stated)	none
CCOCCn1c(=O)c2c(nc3n2CCN3c2ccc(C)cc2)n(C)c1=O	none
N/C(=N\NC(=O)c1cccs1)c1cc2ccccc2oc1=O	hgDAF-12 ag 11
Cc1nc2ccc(NC(=O)c3ccc4ccccc4n3)cc2s1	none
CCOC(=O)c1cc(-c2ccc(OC(F)F)cc2)nc2c1c(=O)[nH]c(=O)n2C	AHR activator 61.2
O=C(NCc1ccco1)[C@@H]1CCCN1C(=O)c1cccs1	none
O=c1c(C(c2ccccc2)c2c(O)nc3n(c2=O)CCCS3)c(O)nc2n1CCCS2	none
Cn1c(N)c(C(=O)/C=C/c2ccccc2)c(=O)[nH]c1=O	ssDAF12 agonist 1.1, AHR activator 47.3
Cc1ccnc(SCC(=O)c2cccs2)n1	none
Cc1ccnc(NC(=O)CCCOc2cc(=O)n(C)c3ccccc23)c1	DAX1 inh-1 7.0
CCOC(=O)c1c(C)[nH]c(C(=O)OCC(=O)N(C)CC(=O)Nc2ccccc2Cl)c1C	ssDAF12 agonist 1.0
CCOC(=O)c1cc(-c2csc(-c3ccc(C(C)(C)C)cc3)n2)on1	none
Cc1ccc(/C=N/NC(=O)C2(C)CC2(Br)Br)cc1 (configuration not stated)	ssDAF12 agonist 2.0
O=[N+]([O-])c1cccc(-c2cc(-c3cc(Br)ccc3O)[nH]n2)c1	none
Cc1ccc(-c2[nH]n3c(=O)c4c(nc3c2C)CCCC4)cc1	none
COc1cc(SC)ccc1C(=O)OCC(=O)NCC(C)C	DAX1 inh-1 4.3
O=C(Cn1nnc(-c2ccccc2Cl)n1)NCc1ccc2c(c1)OCO2	AHR activator 64
O=C(Cc1ccccc1)Nc1ccccc1CO	none
CSCCC(NS(=O)(=O)c1ccc2c(c1)oc(=O)n2C)C(=O)NC1CCN(Cc2ccccc2)CC1 (configuration not stated)	hcDAF12 agonist 6.4
Cc1cccn2cc(-c3cccc(NC(=O)c4cccs4)c3)nc12	none
Oc1ccc(-c2nnc(SCc3ccccc3)o2)cc1	hgDAF-12 ag 11
CC1CCCCN1C(=O)Nc1ccccc1Cl (configuration not stated)	DAX1 inh-1 5.1
CC(=O)NNc1nc2ccccc2s1	none
ClC(Cl)(Cl)c1nc(N/N=C/c2ccncc2)c2ccccc2n1	AHR activator 67
O=C(COc1nncc2ccccc12)Nc1c(F)c(F)c(F)c(F)c1F	none

Screening results from PubChem.
